From PubChem BioAssay
FAS TE block: FAS thioesterase domain inhibitors, primary screen, biochemical, fluorescence intensity, uHTS; Fatty acid synthase (Homo sapiens), P49327; recombinant FAS-TE, OMFH fluorogenic substrate, fluorescence endpoint; inhibition, % at 15 µM; hit rate 0.67% among 360,000;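 active = compounds whose normalised, plate-corrected inhibition of enzyme fluorescence in the single-dose primary screen is 50% or more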;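 note: 0% = DMSO with enzyme and 100% = substrate without enzyme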
Target sequence (P49327 whole entry, looked up, the tested form may be a part): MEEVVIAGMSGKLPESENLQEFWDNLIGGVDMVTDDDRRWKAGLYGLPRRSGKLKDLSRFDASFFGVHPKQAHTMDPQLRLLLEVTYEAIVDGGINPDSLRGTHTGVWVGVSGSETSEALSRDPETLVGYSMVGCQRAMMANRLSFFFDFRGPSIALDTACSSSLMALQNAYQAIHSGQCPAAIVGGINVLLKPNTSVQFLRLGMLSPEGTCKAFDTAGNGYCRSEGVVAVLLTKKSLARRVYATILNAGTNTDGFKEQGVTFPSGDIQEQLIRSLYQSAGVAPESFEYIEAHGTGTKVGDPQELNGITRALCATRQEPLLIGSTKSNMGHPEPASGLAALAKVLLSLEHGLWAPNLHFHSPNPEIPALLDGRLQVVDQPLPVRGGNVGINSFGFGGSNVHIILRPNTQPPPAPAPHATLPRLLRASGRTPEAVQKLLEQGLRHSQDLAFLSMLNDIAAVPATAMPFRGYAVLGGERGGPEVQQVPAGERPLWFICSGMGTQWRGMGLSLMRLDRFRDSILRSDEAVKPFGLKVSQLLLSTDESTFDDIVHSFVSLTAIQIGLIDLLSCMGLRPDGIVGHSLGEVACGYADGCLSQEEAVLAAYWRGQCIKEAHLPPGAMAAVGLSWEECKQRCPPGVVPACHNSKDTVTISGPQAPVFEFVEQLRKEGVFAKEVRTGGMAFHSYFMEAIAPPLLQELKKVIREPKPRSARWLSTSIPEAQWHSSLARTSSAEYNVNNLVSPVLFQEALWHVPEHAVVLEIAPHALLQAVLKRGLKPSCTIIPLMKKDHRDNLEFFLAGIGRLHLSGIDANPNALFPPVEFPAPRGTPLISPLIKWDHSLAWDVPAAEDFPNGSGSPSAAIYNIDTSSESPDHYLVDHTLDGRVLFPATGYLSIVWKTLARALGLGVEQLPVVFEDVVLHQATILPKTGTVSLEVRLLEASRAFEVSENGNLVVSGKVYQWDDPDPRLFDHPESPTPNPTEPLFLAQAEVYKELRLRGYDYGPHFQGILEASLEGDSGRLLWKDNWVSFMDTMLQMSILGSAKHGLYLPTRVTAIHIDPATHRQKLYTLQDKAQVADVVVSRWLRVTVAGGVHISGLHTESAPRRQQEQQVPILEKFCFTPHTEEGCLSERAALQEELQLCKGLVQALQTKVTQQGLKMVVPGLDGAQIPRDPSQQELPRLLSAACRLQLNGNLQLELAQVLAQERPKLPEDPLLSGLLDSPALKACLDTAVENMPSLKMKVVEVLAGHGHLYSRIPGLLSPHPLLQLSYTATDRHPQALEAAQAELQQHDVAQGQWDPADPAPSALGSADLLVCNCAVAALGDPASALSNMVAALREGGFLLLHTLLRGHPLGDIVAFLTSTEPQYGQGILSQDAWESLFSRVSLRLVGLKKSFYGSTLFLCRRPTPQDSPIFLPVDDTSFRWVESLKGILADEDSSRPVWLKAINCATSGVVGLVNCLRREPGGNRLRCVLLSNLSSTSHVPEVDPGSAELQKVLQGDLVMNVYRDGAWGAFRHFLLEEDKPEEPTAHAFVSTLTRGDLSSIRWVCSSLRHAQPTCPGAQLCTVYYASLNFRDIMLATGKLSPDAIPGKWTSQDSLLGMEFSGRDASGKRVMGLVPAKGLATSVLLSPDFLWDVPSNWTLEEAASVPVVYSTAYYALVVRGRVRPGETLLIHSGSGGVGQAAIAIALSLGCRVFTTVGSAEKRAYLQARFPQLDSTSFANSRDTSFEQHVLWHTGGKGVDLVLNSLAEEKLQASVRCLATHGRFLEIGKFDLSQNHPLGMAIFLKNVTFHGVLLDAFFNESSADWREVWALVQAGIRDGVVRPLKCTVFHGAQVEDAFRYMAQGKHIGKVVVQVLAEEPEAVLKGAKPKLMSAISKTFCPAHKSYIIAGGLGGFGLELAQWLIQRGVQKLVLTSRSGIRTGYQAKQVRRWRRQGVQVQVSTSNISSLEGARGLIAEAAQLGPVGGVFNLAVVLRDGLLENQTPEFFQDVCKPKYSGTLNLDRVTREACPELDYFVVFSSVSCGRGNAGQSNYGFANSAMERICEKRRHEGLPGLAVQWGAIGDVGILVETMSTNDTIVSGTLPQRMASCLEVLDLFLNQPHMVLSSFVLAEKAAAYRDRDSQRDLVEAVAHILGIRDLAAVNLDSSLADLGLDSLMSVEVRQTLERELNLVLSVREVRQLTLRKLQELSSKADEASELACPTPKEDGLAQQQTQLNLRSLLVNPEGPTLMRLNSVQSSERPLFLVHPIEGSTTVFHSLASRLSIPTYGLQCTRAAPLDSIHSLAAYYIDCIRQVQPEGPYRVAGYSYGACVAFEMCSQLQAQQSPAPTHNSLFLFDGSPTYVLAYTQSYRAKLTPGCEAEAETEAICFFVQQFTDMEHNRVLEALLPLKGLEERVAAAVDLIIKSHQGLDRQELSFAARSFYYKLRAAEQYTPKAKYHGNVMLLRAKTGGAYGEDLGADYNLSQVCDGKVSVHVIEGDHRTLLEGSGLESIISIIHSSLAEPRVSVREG
aDG glyco act: activators of alpha-DG glycosylation, primary screen, uHTS, Pro5-aDG cells, AlphaScreen; alpha-DG glycosylation AlphaScreen (IIH6); 0% Pro5, 100% B10-LARGE cell signal; activation, % at 10 µM; hit rate 0.22% among 360,000;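 active = activation of at least 8% versus controls, or a plate z-score of at least 8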;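 note: Pro5 are CHO cells carrying HIG-tagged alpha-DG that lacks glycosylation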
GC-B act: human GC-B receptor activators, primary screen, HEK293 GC-B cells, cGMP TR-FRET, EC30 CNP; Atrial natriuretic peptide receptor 2 (Homo sapiens), P20594; 0% at EC30 CNP, 100% saturating CNP; activation, % at 10 µM; hit rate 0.11% among 370,000;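 active = activation at 10 µM reaching about 35% in either raw or pattern-adjusted values, limit read from the data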
NPR1 activator: GC-A stimulated cGMP production enhancers – HEK293 GC-A cells, cGMP TR-FRET, EC30 ANP, primary screen; Atrial natriuretic peptide receptor 1 (Homo sapiens), P16066; 0% at EC30 ANP, 100% saturating ANP; activation, % at 10 µM; hit rate 0.14% among 370,000; in the data active = activation above about 40%
Numbers without * were called inactive; x = no result shown. An excerpt weighted towards active compounds, which were near 1.1% of everything screened.

SMILES	FAS TE block	aDG glyco act	GC-B act	NPR1 activator
CCOC(=O)c1c(NC(C)=O)sc2c(OCCN(CC)CC)c(Br)ccc12	12.3	0.7	1.8	0.5
C#CCN1C(=O)[C@]2(NCCc3c2[nH]c2ccc(OC)cc32)c2cc(F)ccc21	x	x	-0.2	-3.1
CCOC(=O)[C@@]12CCCC=C1N(CCc1ccc(Cl)cc1)C(=O)[C@H]2CC(=O)NCCCCc1ccccc1	x	x	-3.2	-3.7
CCN(C[C@@H]1[C@@H](c2ccccc2)[C@H](CO)N1S(C)(=O)=O)C(=O)C1CCC1	x	x	8.0	-2.5
Cc1ccc2nc(-c3ccc(Cl)cc3)c(Cc3cccc(F)c3)n2c1	x	x	36.4*	27.1
Cc1ccc(Cc2c(-c3ccc(C)cc3)nc3ccc(Cl)cn23)cc1	9.7	0.1	36.5*	30.2
COc1ccc(C(=O)CCS(=O)(=O)c2ccc(F)cc2)cc1OC	-5.1	-0.4	-0.5	-0.8
CC(C)C[C@H]1COc2cccc(F)c2S(=O)(=O)N1Cc1cn(CCC2OCCCO2)nn1	x	x	2.4	0.5
O=C(c1cccnc1Cl)N1CCC(Oc2cccnc2)CC1	x	x	0.6	1.9
C[C@@H]1COc2cc(Br)ccc2S(=O)(=O)N1Cc1cn(Cc2ccc(Br)cc2)nn1	x	x	-4.6	-9.2
CC1(C)C([N+](=O)[O-])C(c2ccc(O)cc2)NC(c2ccc(O)cc2)C1[N+](=O)[O-] (stereo not drawn)	4.8	0.2	-4.1	-1.6
COC(=O)[C@]12C[C@H](CC(=O)N3CCN(C(=O)c4ccco4)CC3)C(=O)N(Cc3ccccc3)C1=C[C@H](C(C)C)O[C@@H]2C1CC1	x	x	-2.3	2.3
Cc1ccccc1Cn1cc(CN2[C@H](C)COc3cc(Br)ccc3S2(=O)=O)nn1	x	x	-0.1	-3.7
Cc1cccc(C2=NN(c3ccccc3)[C@@H](C(=O)N3CCOC3=O)[C@@H]2c2ccc(F)cc2)c1	41.5	0.0	-6.8	-6.1
O[C@H](COc1ccc(C(F)(F)F)cc1)CN1CCC(C(O)(c2ccccc2)c2ccccc2)CC1	x	x	-5.5	-7.3
Cc1cc(Nc2cccc(C(F)(F)F)c2)cc(=O)n1-c1cccc(C(F)(F)F)c1	x	x	6.8	12.7
O=C1CCCN1CCCNc1nc2c(S(=O)(=O)c3ccccc3)nnn2c2ccc(Cl)cc12	42.4	-0.2	47.8*	36.1
CC(C)C[C@@]12C(=O)N(c3cccc(Br)c3)C(=O)N1[C@H](c1ccc(F)cc1)[C@@H]1C(=O)N(C3CCCCC3)C(=O)[C@@H]12	86.1*	0.6	-4.7	-9.2
O=[N+]([O-])c1cc(C(F)(F)F)ccc1N1CCC(O)CC1	1.8	0.1	5.0	3.9
OC1CCN(c2c3c(nc4cc(-c5cccc(F)c5)nn24)CCCC3)CC1	6.0	-0.1	2.2	9.7
CCOC(=O)CNCCC(=O)c1ccc(Br)cc1	1.5	0.4	-8.8	48.9*
O=C1OCCC1Sc1nc(-c2ccccc2)cs1 (stereo not drawn)	-2.0	-0.3	11.6	72.5*
O=C(NCCCN1CCOCC1)c1ccc(S(=O)(=O)Nc2ccccc2)cc1	-6.9	0.0	3.4	1.9
CC(NC(=O)C12CC3CC(CC(C3)C1)C2)C(=O)NN=Cc1ccc([N+](=O)[O-])o1 (stereo not drawn)	19.5	3.3	-3.5	-3.1
Cc1ccc(C(=O)N2CCC3(CC2)Oc2ccc(Cl)cc2C(=O)C32CC(c3ccccc3)=NO2)s1 (stereo not drawn)	26.6	-0.1	2.2	-1.7
SMILES	FAS TE block	aDG glyco act	GC-B act	NPR1 activator
CC(=O)C1(C(=O)NCc2ccccc2)CC(c2ccccn2)=NO1 (stereo not drawn)	x	x	-0.9	2.6
Cc1ccc2nc(SCc3ccc([N+](=O)[O-])cc3)[nH]c2c1	58.1*	0.2	-4.7	-4.2
COc1ccc2c(c1)CCCN2C(=O)C1CCCN(S(=O)(=O)c2cccc3ccccc23)C1 (stereo not drawn)	x	x	-6.0	-6.0
Cc1ccc(Cn2cc(COC(=O)N3CCOCC3)nn2)cc1	x	x	1.5	1.6
Nc1c(S(=O)(=O)c2ccccc2)c2nc3ccccc3nc2n1Cc1ccco1	-8.4	18.9*	-9.5	-12.6
Cc1csc(NC(=O)c2ccc(COc3cccc(Cl)c3)o2)n1	x	x	41.4*	39.5
CCCNC(=O)N1C2=NC(C(=O)OC)=C(C(=O)OC)[C@@H]3N(Cc4ccccc4)c4ccccc4[C@]23C[C@H]1CO	80.4*	-0.2	2.3	-3.4
CCOC(=O)c1sc(=S)n(C)c1NC(=O)c1ccc(OC)cc1	3.8	0.0	-0.2	12.6
COC(=O)c1ccc2nc(-c3ccco3)c(Cc3ccc(C)cc3)n2c1	8.1	0.6	51.8*	44.0*
Cc1ccc(S(=O)(=O)CCC(=O)NCc2ccc(Cl)cc2)cc1	-2.2	-0.2	2.3	2.8
CCn1c(-c2ccsc2)nc2c1c(=O)[nH]c(=O)n2Cc1ccccc1	2.2	-0.3	41.8*	30.8
Cc1cccc([C@@H]2[C@@H]3C(=O)N(Cc4ccccc4)C(=O)[C@@H]3[C@]3(Cc4ccccc4)C(=O)N(c4cccc(Cl)c4)C(=O)N23)c1	81.6*	0.0	-13.3	-21.0
COc1ccc(C(CCN(Cc2ccc(OC)c(OC)c2)C(C)=O)c2ccccc2)cc1 (stereo not drawn)	31.2	0.5	-3.2	-19.4
N#Cc1c(-c2ccc(Cl)cc2)c(-c2ccc(Cl)cc2)nn(CCO)c1=O	12.8	0.2	-5.5	-13.5
CC(O)CN(CC(C)O)c1ccc2c(c1)Cc1cc([N+](=O)[O-])ccc1-2 (stereo not drawn)	-48.5	0.1	27.4	45.2*
O=C(Nc1cccc(NC(=O)c2cc([N+](=O)[O-])ccc2Cl)n1)c1cc([N+](=O)[O-])ccc1Cl	56.6*	0.0	x	x
Cc1ccc(S(=O)(=O)CCC(=O)c2ccc(F)cc2)cc1	0.1	1.7	-3.1	71.0*
COC(=O)c1c(C)oc2ccc(N(C(=O)c3ccncc3)S(=O)(=O)c3ccc(C)cc3)cc12	19.8	0.4	x	x
CN1CCCC(n2nc(Cc3ccc(Cl)cc3)c3ccccc3c2=O)CC1 (stereo not drawn)	-0.3	0.9	118.1*	-14.7
COc1ccc(C(=O)C(C)OC(=O)c2cccc(S(=O)(=O)Nc3cc(Cl)c(OC)cc3OC)c2)cc1 (stereo not drawn)	57.1*	2.2	x	x
Cc1cccc([C@@H]2[C@@H]3C(=O)N(Cc4ccccc4)C(=O)[C@@H]3[C@]3(Cc4ccccc4)C(=O)N(c4ccccc4)C(=O)N23)c1	91.9*	0.0	-16.5	-12.7
COCCNC(=O)[C@@]1(C)C=C[C@@H](Cc2ccccc2)N1C(=O)c1ccccc1	-12.8	-0.1	8.7	2.7
COC(=O)COc1ccc2cc(-c3ccccc3)c(=O)oc2c1	4.1	-0.7	11.1	43.0*
COC(=O)N1C[C@H](Oc2ncccn2)[C@H]2C[C@@H]1c1ccccc1O2	x	x	1.1	2.4
O=C(N/C(=C\c1ccc(Cl)cc1)C(=O)N1CCOCC1)c1ccc([N+](=O)[O-])cc1	89.3*	-0.1	-0.6	0.4
COc1cc(OC)c(OC)cc1/C=C1\CC(C)C/C(=C\c2cc(OC)c(OC)cc2OC)C1=O (stereo not drawn)	22.4	-0.5	7.0	49.4*
COc1ccc2c(c1)sc1nc(-c3ccccc3)cn12	15.1	14.0*	-7.8	-5.5
COc1ccc(CC2(CO)CCN(CC3=Cc4cc(Cl)ccc4OC3)CC2)cc1	25.3	13.0*	-8.4	-9.7
CN(C)CCNC(=O)c1ccc(Sc2ccc(Br)cc2)c([N+](=O)[O-])c1	14.0	3.6*	-6.9	-0.4
Cc1ccc(-n2nc3c(=S)[nH]nc(C)c3c2C)cc1	-5.2	0.5	17.5	40.9*
